Measured values published in PubChem BioAssay.
Several values for one entry are separate records, joined by “and”; a condition that tells them apart may be missing. Equal entries are not always repeated. Activity calls are given as the source filed them.

Experiments:
[1] = molecular target: Albumin (Bos taurus) (UniProt P02769); test: bovine serum albumin binders on microarray, profiling panel, artefact control for SMM control protein annotation, biochemical, small-molecule microarray, Alexa647 label, 635/667 nm fluorescence (AID 1118); details: BSA-A647 binding, fluorescence 635 nm, higher = more signal;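 note: score merges 667 nm emission intensity and signal-to-noise per printed compound spot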
[2] = small-molecule microarray binders of probe aXIP, primary screen, biochemical, NeuroSMM set, 635/667 nm fluorescence (AID 1119); details: higher = more signal, called active from +8 up or from −8 down;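 note: probe is the protein aXip251-270 applied at 1 µg/mL to compound-printed slides; binding of probe to printed compounds measured as 667 nm fluorescence plus signal to noise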
[3] = small-molecule binders of probe aNOTCH3, primary screen, biochemical, small-molecule microarray, 635/667 nm fluorescence (AID 1120); details: higher = more signal;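 note: probe is a biotin-tagged antibody raised against NOTCH3 rather than NOTCH3 protein; score merges spot fluorescence near 667 nm with spot signal to noise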
[4] = small-molecule binders of probe aNOTCH2, primary screen, biochemical, small-molecule microarray, 635/667 nm fluorescence (AID 1121); details: higher = more signal;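 note: score merges feature fluorescence read at 667 nm with its signal to noise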
[5] = molecular target: Carbonic anhydrase 2 (Homo sapiens) (UniProt P00918); test: CAII small-molecule binders, profiling panel, biochemical, small-molecule microarray, Alexa647-labelled CAII (AID 1122); details: CAII-A647 binding fluorescence, higher = more signal
[6] = COS7 lysate on small-molecule microarray, probe aHis, 635 nm (AID 1123); details: COS7 cell lysate, fluorescence, higher = more signal;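 note: z-score combines 667nm fluorescence intensity with signal-to-noise per printed compound spot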
[7] = compound binding in COS7 lysate, probe aLAP1, primary screen, cell lysate, small-molecule microarray (AID 1124); details: probe aLAP1, fluorescence, higher = more signal;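 note: lysate comes from COS7 cells expressing LAP1 and is applied at 0.3 µg/mL; score merges spot fluorescence near 667 nm with signal-to-noise over triplicate slides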
[8] = tested on: Sam68 (KHDRBS1); test: Sam68 small-molecule binders, primary screen, biochemical, small-molecule microarray, 635 nm fluorescence (AID 1125); details: small-molecule microarray binding, higher = more signal;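 note: score merges 667 nm channel intensity with signal to noise over triplicate slides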
[9] = tested on: Chordin-like protein 2 (CHRDL2); test: CHRDL2 small-molecule binders, primary screen, biochemical, small-molecule microarray, 635 nm fluorescence (AID 1126); details: small-molecule microarray binding, fluorescence 635 nm; higher = more signal;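 note: printed compound slides probed with Chrdl2 protein at 4 µg/mL for 1 h at 4 C; score merges 667 nm emission intensity with signal to noise over three replicate slides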
[10] = molecular target: Concanavalin-A (Canavalia ensiformis) (UniProt P02866); test: ConA small-molecule binders, primary screen, artefact control for SMM control protein annotation, biochemical, small-molecule microarray, Alexa647 label, 635 nm (AID 1127); details: ConA-A647 binding fluorescence, higher = more signal;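 note: z combines 667 nm emission intensity with signal-to-noise across three replicate slides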
Sequence of Concanavalin-A (Canavalia ensiformis) (P02866 whole entry, looked up): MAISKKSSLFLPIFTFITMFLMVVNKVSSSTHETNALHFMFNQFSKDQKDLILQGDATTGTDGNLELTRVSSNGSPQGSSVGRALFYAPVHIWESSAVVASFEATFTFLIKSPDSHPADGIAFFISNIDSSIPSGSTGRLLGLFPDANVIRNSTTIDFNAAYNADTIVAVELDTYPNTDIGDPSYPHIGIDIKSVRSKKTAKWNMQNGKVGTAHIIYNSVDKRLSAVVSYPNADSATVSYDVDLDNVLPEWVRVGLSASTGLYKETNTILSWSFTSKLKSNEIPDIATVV

Sequence of Albumin (Bos taurus) (P02769 whole entry, looked up): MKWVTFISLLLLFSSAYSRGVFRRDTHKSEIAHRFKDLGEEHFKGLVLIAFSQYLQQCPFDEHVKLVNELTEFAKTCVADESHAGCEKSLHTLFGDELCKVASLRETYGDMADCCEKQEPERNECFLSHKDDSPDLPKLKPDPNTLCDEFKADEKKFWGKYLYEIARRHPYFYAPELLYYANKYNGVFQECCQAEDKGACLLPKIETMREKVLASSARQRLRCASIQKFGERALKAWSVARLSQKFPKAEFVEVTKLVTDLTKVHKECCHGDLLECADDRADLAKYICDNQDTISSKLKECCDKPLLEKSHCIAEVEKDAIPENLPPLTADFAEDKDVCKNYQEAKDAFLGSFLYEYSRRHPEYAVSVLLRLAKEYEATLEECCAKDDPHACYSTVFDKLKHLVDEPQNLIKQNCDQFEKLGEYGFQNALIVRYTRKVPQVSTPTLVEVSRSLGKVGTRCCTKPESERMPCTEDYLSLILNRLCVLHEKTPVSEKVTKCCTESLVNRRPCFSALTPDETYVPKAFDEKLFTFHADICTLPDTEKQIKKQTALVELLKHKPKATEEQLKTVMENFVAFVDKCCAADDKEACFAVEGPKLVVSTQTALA

| SMILES | composite z-score [1] | composite Z-score [2] | composite z-score [3] | composite z-score [4] | composite z-score [5] | composite z-score [6] | composite z-score [7] | composite z-score [8] | composite z-score [9] | composite z-score [10] |
| --- | --- | --- | --- | --- | --- | --- | --- | --- | --- | --- |
| C=CCN(C(=O)C(c1cccs1)N(C(=O)/C=C\C(=O)O)C(C)(C)CO)C(C)(C)C (stereo not given) | 0.649 and 0.333 | -1.12 (inactive) and 0.108 (inactive) | -0.289 and -0.358 | -0.172 and -0.0728 | 0.786 and 0.805 | 0.414 and 0.831 | -0.68 and 0.64 | 0.0206 and -0.225 | -1.43 and -1.27 | -0.625 and -0.54 |
| CCC[C@@H]1C[C@@]1(CCC)[C@@H](NC(=O)c1ccc(-c2ccccc2)cc1)c1cccc(Cl)c1 | -0.0449 and 0.93 | -0.281 (inactive) and -0.599 (inactive) | 1.31 and -0.0569 | 0.723 and 0.0809 | 0.305 and 0.812 | 2.51 and 1.41 | 0.421 and -0.244 | -0.546 and 0.593 | 0.844 and -0.561 | -1.47 and 0.217 |
| C=CCN(CCCCC)C(=O)C1N(c2ccc(CCO)cc2)C(=O)C2C(C(=O)O)C3C=CC21O3 (stereo not given) | 0.193 and 0.344 | -1.27 (inactive) and -0.154 (inactive) | -0.474 and 0.157 | -0.127 and -0.0716 | -0.349 and 0.574 | -0.632 and -0.323 | -0.18 and -1.2 | -0.393 and -0.951 | -0.914 and -1.38 | -1.1 and -1.15 |
| C=CCN(Cc1ccccc1)C(=O)C1N(c2c(Cl)cccc2CO)C(=O)C2C(C(=O)O)C3C=CC21O3 (stereo not given) | -1.52 and -0.682 | -0.874 (inactive) and -0.317 (inactive) | -0.425 and -0.352 | -0.168 and -0.261 | -0.774 and 0.32 | -0.908 and -0.629 | -0.628 and -0.742 | -1.89 and -1.02 | -3.43 and -1.44 | -1.31 and -1.79 |
| O=C1C[C@]2(c3ccc([N+](=O)[O-])cc3)C(=O)N(Cc3ccccc3)c3cc(CO)ccc3[C@H]2N1C1CCCCC1 | -0.047 and -0.118 | 0.285 (inactive) and -0.0345 (inactive) | -0.0627 and 0.13 | -0.179 and 0.0118 | 0.272 and 0.439 | 0.366 and 1.14 | 0.679 and -0.627 | 0.802 and 0.377 | -0.468 and 0.393 | 0.28 and 0.772 |
| C=CCN(CCCC)C(=O)C1N(c2ccc(CCO)cc2)C(=O)C2C(C(=O)O)C3C=CC21O3 (stereo not given) | -0.196 and -1.75 | -0.708 (inactive) and -0.319 (inactive) | -0.454 and -0.477 | 0.0039 and -0.14 | 0.809 and 0.91 | 0.253 | -1.05 and -0.525 | -1.48 and -0.741 | -3.26 and -3.79 | -1.74 and -2.64 |
| CC(C)OC(=O)C=C1C[C@@H](c2cccc(C(F)(F)F)c2)O[C@@H](c2cccc(C(F)(F)F)c2)O1 | 0.516 and 0.8 | -0.313 (inactive) and -0.0102 (inactive) | -0.166 and -0.257 | -0.0597 and -0.118 | 0.407 and 0.738 | 2.3 and 0.841 | 1.56 and 0.103 | -0.167 and 1.11 | -0.24 and -0.619 | 0.711 and 1.06 |
| CCOC(=O)[C@H](Cc1ccccc1)NC(=O)CCC1CC(OC(=O)NCc2cccc3ccccc23)CC2(CCCC(COC(=O)NCCCN3CCCC3=O)O2)O1 (stereo not given in full) | -0.395 | -0.365 (inactive) | 0.0203 | -0.101 | 0.165 | 1.14 | -0.223 | 1.12 | 0.5 | 1.08 |
| C=CCN(C(=O)C(c1cccs1)N(C(=O)/C=C\C(=O)O)c1ccc(CCO)cc1)C(C)(C)C (stereo not given) | 0.779 and 0.432 | -0.374 (inactive) and -0.419 (inactive) | -0.312 and -0.448 | -0.0708 and -0.0924 | 0.663 and 0.867 | 2.45 and 2.51 | 0.904 and 1.16 | -0.847 and -1.43 | -1.74 and -2.91 | -0.941 and -0.744 |
| C[C@@H](c1ccccc1)N1C(=O)[C@H]2[C@H]3[C@H](O)[C@H](O)CC(=O)[C@@H]3CC[C@H]2C1=O | 0.294 | 0.28 (inactive) | -0.0345 | -0.0843 | 0.149 | 0.438 | 0.727 | 0.661 | 0.433 | 0.583 |
| C=C[C@@H](C)[C@H](O)c1ccc(O)c2ccccc12 | -0.0066 and 0.457 | 0.342 (inactive) and 0.259 (inactive) | -0.209 and -0.454 | -0.247 and -0.223 | -0.211 and -0.59 | 0.294 and -0.0874 | 0.279 and -0.559 | -0.309 and -1.66 | 1.34 and 0.0548 | -0.418 and -1.3 |
| C=CCN(CCCC)C(=O)C1N(c2c(Cl)cccc2CO)C(=O)C2C(C(=O)O)C3C=CC21O3 (stereo not given) | -0.817 and -0.128 | -0.533 (inactive) and 0.273 (inactive) | -0.408 and 0.539 | -0.173 and 0.608 | -0.748 and 0.955 | -0.455 and 1.89 | -0.111 and -0.125 | -0.818 and -1 | -1.4 and -1.99 | -1.69 and -2.68 |
| C=CCN(C(=O)C1N(C(C)(C)CO)C(=O)C2C(C(=O)O)C3C=CC21O3)c1ccc(OC)cc1 (stereo not given) | -0.821 and -2.22 | 1.39 (inactive) and -0.174 (inactive) | -0.383 and -0.578 | -0.154 and -0.147 | 0.548 and 0.314 | 0.0457 and -0.218 | 0.995 and -0.102 | -0.718 and -1.28 | -4.67 and -4.11 | -0.79 and -1.96 |
| COC(=O)C1=C(C)N(Cc2ccccc2)[C@]23O[C@](C(=O)OC)(C(=O)N2[C@@H]1c1ccccc1)[C@@H](c1ccccc1)[C@@H]3C(=O)c1ccccc1 | 0.711 and -0.334 | -0.0461 (inactive) and 0.0162 (inactive) | -0.0111 and -0.0048 | -0.119 and -0.0974 | 0.179 and 0.178 | 0.49 and 0.258 | 0.315 and -0.144 | 0.661 and -0.776 | 0.189 and 0.843 | 0.675 and 0.142 |
| CO[C@H]1COC(=O)CC=C[C@H](C)[C@H](OC)COC(=O)[C@@H](C)COC(=O)CC=C[C@@H]1C | -0.774 and -0.721 | 0.606 (inactive) and -0.054 (inactive) | -0.0984 and -0.0932 | -0.153 and -0.14 | -0.173 and -0.455 | -0.315 and -0.798 | -0.497 and -0.561 | 0.467 and 0.0015 | 1.16 and 0.85 | -0.413 and -1.52 |
| COc1ccc(COC(=O)NN=C2C[C@@H](O)[C@@H](O)[C@@H]3[C@@H]4C(=O)N(C(C)(C)C)C(=O)[C@@H]4CC[C@H]23)cc1 | 0.682 | 1.08 (inactive) | -0.194 | -0.0001 | 0.633 | 0.7 | 1.51 | 1.22 | 0.0955 | -0.457 |
